Results reported in PubChem BioAssay AID1159580 (chemical genetic matrix, 2015).
Screen size: about 5,500 compounds; about 2,000 (36%) were called active. Inconclusive results (about 18%) are left out. Cut-off read from the data, not from the text of the source: active = normalized growth mostly below about 0.91 (no sharp cut-off); inconclusive = no clear call, values can overlap the other calls; inactive = mostly above about 0.92. This is one part of the list.

Test: chemical genetic growth profiling, strain panel (AID 1159580);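 note: tested at 20 µM; growth read once vehicle control cultures reached saturation at 30 °C; 1 = growth at the plate median or of vehicle wells; lower values mean less growth of the strain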
Settings: S. cerevisiae deletion strains, growth OD
[1] = locus YHR030C, strain SLT2, stronger effect = lower value
[2] = locus YHR079C, strain IRE1, stronger effect = lower value
[3] = locus YJL095W, strain BCK1, stronger effect = lower value
[4] = locus YJR066W, strain TOR1, stronger effect = lower value
[5] = locus YLR113W, strain HOG1, stronger effect = lower value
[6] = locus YNL183C, strain NPR1, stronger effect = lower value
[7] = locus YOR231W, strain MKK1, stronger effect = lower value
[8] = locus YPL256C, strain CLN2, stronger effect = lower value

Measured: normalized growth

O=C(Nc1ccc(N2CCOCC2)cc1)c1ccc(-n2cccn2)cc1
inactive: locus YAR019C, strain CDC15, stronger effect = lower value 0.994 | locus YBL105C, strain PKC1, stronger effect = lower value 0.982 | locus YBR135W, strain CKS1, stronger effect = lower value 0.974 | locus YBR136W, strain MEC1, stronger effect = lower value 0.979 | locus YBR160W, strain CDC28, stronger effect = lower value 0.975 | locus YDL017W, strain CDC7, stronger effect = lower value 0.983 | locus YDL028C, strain MPS1, stronger effect = lower value 0.985 | locus YDL101C, strain DUN1, stronger effect = lower value 0.981 | locus YDL108W, strain KIN28, stronger effect = lower value 0.974 | locus YDL132W, strain cdc53, stronger effect = lower value 0.973 | locus YDL214C, strain PRR2, stronger effect = lower value 0.959 | locus YDR052C, strain DBF4, stronger effect = lower value 0.985 | locus YDR054C, strain cdc34, stronger effect = lower value 0.987 | locus YDR226W, strain ADK1, stronger effect = lower value 0.982 | locus YDR477W, strain SNF1, stronger effect = lower value 0.96 | locus YER123W, strain YCK3, stronger effect = lower value 0.915 | locus YER133W, strain GLC7, stronger effect = lower value 0.957 | locus YFL009W, strain cdc4, stronger effect = lower value 0.988 | locus YFL029C, strain CAK1, stronger effect = lower value 0.988 | locus YFR003C, strain YPI1, stronger effect = lower value 0.988 | locus YFR019W, strain FAB1, stronger effect = lower value 0.955 | locus YFR028C, strain CDC14, stronger effect = lower value 0.977 | locus YGR040W, strain KSS1, stronger effect = lower value 0.953 | locus YGR052W, strain FMP48, stronger effect = lower value 1.01 | locus YGR092W, strain DBF2, stronger effect = lower value 0.991 | [1] 1.13 | [2] 1.1 | locus YHR082C, strain KSP1, stronger effect = lower value 1.07 | locus YHR205W, strain SCH9, stronger effect = lower value 0.982 | locus YIL147C, strain SLN1, stronger effect = lower value 0.972 | [3] 1 | locus YJL128C, strain PBS2, stronger effect = lower value 0.95 | locus YJL157C, strain FAR1, stronger effect = lower value 0.966 | locus YJR016C, strain ILV3, stronger effect = lower value 0.986 | locus YJR066W, strain TOR1 (second series), stronger effect = lower value 0.96 | [4] 1.1 | locus YKL048C, strain ELM1, stronger effect = lower value 0.946 | locus YKL067W, strain YNK1, stronger effect = lower value 0.954 | locus YKL101W, strain HSL1, stronger effect = lower value 0.931 | locus YKL193C, strain SDS22, stronger effect = lower value 0.981 | locus YKL203C, strain TOR2, stronger effect = lower value 1.04 | [5] 0.9 | locus YLR133W, strain CKI1, stronger effect = lower value 0.962 | locus YLR403W, strain SFP1, stronger effect = lower value 0.984 | locus YML070W, strain DAK1, stronger effect = lower value 0.928 | locus YMR001C, strain CDC5, stronger effect = lower value 0.983 | locus YMR205C, strain PFK2 (second series), stronger effect = lower value 0.95 | locus YMR277W, strain FCP1, stronger effect = lower value 0.985 | locus YNL006W, strain LST8, stronger effect = lower value 0.979 | locus YNL020C, strain ARK1, stronger effect = lower value 0.96 | locus YNL161W, strain CBK1, stronger effect = lower value 0.978 | [6] 1.03 | locus YNL207W, strain RIO2, stronger effect = lower value 0.979 | locus YNL222W, strain SSU72, stronger effect = lower value 0.977 | locus YNL307C, strain MCK1 (second series), stronger effect = lower value 0.958 | locus YOL078W, strain AVO1, stronger effect = lower value 0.972 | locus YOL136C, strain PFK27, stronger effect = lower value 0.923 | locus YOR061W, strain CKA2, stronger effect = lower value 0.952 | locus YOR119C, strain RIO1, stronger effect = lower value 1.01 | [7] 0.949 | locus YOR329C, strain SCD5, stronger effect = lower value 0.985 | locus YPL031C, strain PHO85, stronger effect = lower value 0.962 | locus YPL153C, strain RAD53, stronger effect = lower value 0.958 | locus YPL204W, strain HRR25, stronger effect = lower value 0.924 | locus YPL209C, strain IPL1, stronger effect = lower value 0.979 | [8] 1.02 | locus YPR025C, strain CCL1, stronger effect = lower value 0.982 | locus YPR106W, strain ISR1, stronger effect = lower value 0.976 | locus YPR111W, strain DBF20, stronger effect = lower value 0.968 | strain NNK1, stronger effect = lower value 0.977 | strain TSCII, stronger effect = lower value 0.982

O=C(CCNNC(=O)c1ccncc1)NCc1ccccc1
inactive: locus YAL040C, strain CLN3, stronger effect = lower value 0.999 | locus YCL061C, strain MRC1 (second series), stronger effect = lower value 1 | locus YDR150W, strain NUM1, stronger effect = lower value 0.998 | locus YDR363W, strain ESC2, stronger effect = lower value 0.959 | locus YER002W, strain NOP16, stronger effect = lower value 0.994 | locus YGR229C, strain SMI1, stronger effect = lower value 0.986 | [1] 0.978 | [2] 0.975 | [3] 0.972 | [4] 0.961 | locus YJR075W, strain HOC1, stronger effect = lower value 0.994 | [5] 0.966 | locus YMR263W, strain SAP30, stronger effect = lower value 0.994 | locus YNL153C, strain GIM3, stronger effect = lower value 0.99 | locus YNL175C, strain NOP13, stronger effect = lower value 0.996 | [6] 0.931 | locus YNL197C, strain WHI3, stronger effect = lower value 0.993 | locus YNL224C, strain SQS1, stronger effect = lower value 0.998 | locus YOR083W, strain WHI5 (second series), stronger effect = lower value 1 | [7] 0.97 | locus YPL055C, strain LGE1, stronger effect = lower value 0.987 | locus YPL241C, strain CIN2, stronger effect = lower value 1 | [8] 0.974
